Screening data deposited in PubChem by National Center for Advancing Translational Sciences (NCATS).
Hits are enriched below; roughly 6.8% of the tested compounds scored in any of these assays.
KB-V1 MDR tox – qHTS assay for MDR1-selective chemotherapeutics: Primary screen using the drug-selected MDR subline cells KB-V1 | KB-V1 MDR cells viability, CellTiter-Glo, 72 h | Potency, µM (series often up to 46.1 µM), actives largely listed as cytotoxic | 400,000 tested, 3.4% active; further: on the % scale 0 is the no-effect control and ±100 the full control effect; nearly all actives have a fitted effect of over 60% in size
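Potencies derive from concentration-effect curves fitted to normalized luminescence (CellTiter-Glo) of KB-V1 cells treated for 72 h at 37 degrees C in phenol-red-free DMEM containing 10% FBS.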
MCF10A rereplic – A quantitative high throughput screen for small molecules that induce DNA re-replication in MCF 10a normal breast cells; MCF 10A DNA re-replication, Hoechst nuclear intensity, 48 h; Potency, µM (highest dose often 46.1 µM), for the others: at the highest dose activity, positive = re-replication, actives largely listed as activators; 350,000 tested, 2.9% active; further: % of control where 0% means no effect; nearly all actives have a fitted effect of over 50% in size
KB-3-1 tox – qHTS assay for MDR1-selective chemotherapeutics: Primary screen using the parental adenocarcinoma cell KB-3-1; KB-3-1 viability, CellTiter-Glo ATP luminescence, 72 h; Potency, µM (highest dose often 46.1 µM), usual class: cytotoxic; 400,000 tested, 1.4% active; AID 1347075, 2019; further: on the % scale 0 is the no-effect control and ±100 the full control effect; nearly all actives have a fitted effect of over 60% in size
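Screening of KB-3-1 cells (DMEM, 10% FBS, phenol-red free) ran from lowest to highest compound concentration; after 72 h at 37 °C viability was read luminescently and curves fitted.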
SW480 rereplic – A quantitative high throughput screen for small molecules that induce DNA re-replication in SW480 colon adenocarcinoma cells; 340,000 tested, 1.8% active; AID 624297, 2012; Potency, µM (highest dose often 46.1 µM), without a hit: top-dose re-replication activation, usual class: activators; SW480 DNA re-replication, Hoechst DNA content imaging, 48 h; further: % of control where 0% means no effect; nearly all actives have a fitted effect of over 55% in size
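SW480 cells exposed to compounds for 48 hr at 37 C, 5% CO2, then Hoechst-stained 40 min. Nuclear DNA content imaged by fluorescence scanning (405 nm excitation, 500-530 nm emission); re-replication scored as increased high-intensity nuclei.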
PTAP TSG101 blk – qHTS Assay for Iinhibitors of HIV-1 Budding by Blocking the Interaction of PTAP/TSG101 | Fluorescence polarization, FITC-PTAP peptide / Tsg101 binding | Tumor susceptibility gene 101 protein (Homo sapiens), Q99816 | Potency, µM (doses to about 115 µM), without a hit: top-dose activity change, negative = inhibition, actives largely listed as inhibitors | 340,000 tested, under 10 active; active means well fitted inhibition curve with a large enough effect in the main read-out, with a control signal flat, not every such curve was filed as active; inconclusive means small, poorly fitted or top-dose-only effect, or effect the other way, or a change in a side signal; inactive means no such curve, though single readings can be large or run the other way; further: % of control where 0% means no effect
Target sequence (Q99816 whole entry, looked up): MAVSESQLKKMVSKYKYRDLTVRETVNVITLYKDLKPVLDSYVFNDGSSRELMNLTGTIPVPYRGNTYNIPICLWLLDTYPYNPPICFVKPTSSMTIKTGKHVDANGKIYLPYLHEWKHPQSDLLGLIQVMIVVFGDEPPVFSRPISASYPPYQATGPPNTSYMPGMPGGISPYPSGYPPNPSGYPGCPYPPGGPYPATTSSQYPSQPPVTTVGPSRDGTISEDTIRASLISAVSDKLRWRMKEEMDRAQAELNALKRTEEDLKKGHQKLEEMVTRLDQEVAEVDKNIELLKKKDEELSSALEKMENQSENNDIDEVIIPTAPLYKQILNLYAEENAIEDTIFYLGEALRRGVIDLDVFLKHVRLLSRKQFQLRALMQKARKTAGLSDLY
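FP read-out: FITC-PTAP peptide, 50 nM final, binding Tsg101 binding domain, 10 uM final; 20 min, r.t.; 10 mM HEPES pH 7.5, 0.15 M NaCl, 0.01% Tween 20, 3 mM EDTA, 0.1 mM TCEP.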
PINK1 expr mod – A Quantitative High throughput Screen to Identify Chemical Modulators of PINK1 Expression. PINK1 immunofluorescence, high-content cytometry, 24 h. Potency, µM (series often up to 76.6 µM), for the others: at the highest dose activation (PINK1 increase), most hits filed as activators. 410,000 tested, 0.2% active. AID 624263, 2012; active means well fitted activation curve with a large enough effect; inconclusive means small, poorly fitted or top-dose-only effect; cell line not stated here; further: % of control where 0% means no effect; nearly all actives have a fitted effect of over 65% in size
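Stable cell line treated 24 h with compounds at 5 concentrations (CCCP controls), then fixed and immunostained for PINK1 plus nuclear and cell stains; PINK1 immunofluorescence quantified by laser-scanning microplate cytometry.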
* marks the source's active call; other numbers are inactive results; [ ] = remark or other dose. Unless noted, the call rests on the fitted dose curve; in most records, active means well fitted curve in the direction sought with a large enough effect; inconclusive means small, poorly fitted or top-dose-only effect, or another doubt; inactive means no such curve, though single readings can be large; an effect the other way counts as inactive or inconclusive. Potency means the concentration at half of the fitted maximal effect.

CCC(C)Oc1ccccc1C1CC(=O)NC2=C1C(=O)CCC2 (stereo not drawn) was read as KB-V1 MDR tox inconclusive, MCF10A rereplic inconclusive, KB-3-1 tox inconclusive, SW480 rereplic 18µM*, PTAP TSG101 blk 0% and PINK1 expr mod 12%.
`CC(C)(C)c1ccc(S(=O)(=O)Nc2ccccn2)cc1` gave KB-V1 MDR tox inactive, MCF10A rereplic 4%, KB-3-1 tox inactive, SW480 rereplic -4%, PTAP TSG101 blk -8% and PINK1 expr mod 2%.
For COc1ccc(CNC(=O)c2cc3c(C)nc4ccccc4c3o2)c(OC)c1 the results were KB-V1 MDR tox 12µM*, MCF10A rereplic 1%, KB-3-1 tox inconclusive, SW480 rereplic 3%, PTAP TSG101 blk -2% and PINK1 expr mod 5%.
For CC1=CC(=O)N(c2ccc(C)cc2)C1c1ccc(Cl)cc1 (stereo not drawn) the results were KB-V1 MDR tox inactive, MCF10A rereplic inconclusive, KB-3-1 tox inactive, SW480 rereplic 6%, PTAP TSG101 blk -3% and PINK1 expr mod 3%.
`Cc1ccccc1-n1c2nc(=O)n(C)c(=O)c-2cc2ccccc21` gave KB-V1 MDR tox inactive, MCF10A rereplic 21µM*, KB-3-1 tox inactive, SW480 rereplic 18µM*, PTAP TSG101 blk -2% and PINK1 expr mod 2%.
Cc1ccccc1C(=O)Nc1ccc2nc3n(c(=O)c2c1)CCC3 was read as KB-V1 MDR tox inconclusive, MCF10A rereplic -2%, KB-3-1 tox 6.5µM*, SW480 rereplic -10%, PTAP TSG101 blk -1% and PINK1 expr mod 1%.
CC(C)CN1CCCC2(CCN(C(=O)c3cccn3C)CC2)C1 was read as PINK1 expr mod 1%.
For NS(=O)(=O)c1ccc(NN=C2CCN(Cc3ccccc3)CC2)c([N+](=O)[O-])c1 the results were KB-V1 MDR tox inactive, MCF10A rereplic -7%, KB-3-1 tox inactive, SW480 rereplic -3%, PTAP TSG101 blk 2% and PINK1 expr mod 0%.
For CC(=O)N(CCC1(C(C)C)CCOC(C)(C)C1)Cc1ccco1 (stereo not drawn) the results were KB-V1 MDR tox 12µM*, MCF10A rereplic 1%, KB-3-1 tox inactive, SW480 rereplic -2%, PTAP TSG101 blk -8% and PINK1 expr mod 26%[38.3 µM].
For Cc1cc(=O)n2c3ccccc3n(CC(O)CN3CCC(C)CC3)c2c1C#N (stereo not drawn) the results were KB-V1 MDR tox inactive, MCF10A rereplic 8%, KB-3-1 tox inactive, SW480 rereplic 1.3µM*, PTAP TSG101 blk -2% and PINK1 expr mod 3%.
For COc1cccc(-n2nc(C(N)=O)c(O)cc2=O)c1 the results were KB-V1 MDR tox inactive, MCF10A rereplic 3%, KB-3-1 tox inactive, SW480 rereplic -19%, PTAP TSG101 blk -1% and PINK1 expr mod -2%.
`COCCN(Cc1cc2cc3c(cc2nc1Cl)OCO3)C(=O)Nc1ccc(F)cc1` gave KB-V1 MDR tox inconclusive, MCF10A rereplic -6%, KB-3-1 tox 16µM*, SW480 rereplic 19% and PTAP TSG101 blk -15%.
COC(=O)/C(=N/Nc1ccc(C)cc1)N1CCCc2ccccc21 was read as KB-V1 MDR tox inconclusive, MCF10A rereplic inconclusive, KB-3-1 tox inactive, SW480 rereplic 24%, PTAP TSG101 blk 1% and PINK1 expr mod 16%.
For c1ccc(-c2nc(N3CCCC3)nc3ccccc23)cc1 the results were KB-V1 MDR tox inactive, MCF10A rereplic 23µM*, KB-3-1 tox inactive, SW480 rereplic 18µM*, PTAP TSG101 blk -1% and PINK1 expr mod 9%.
COc1ccc(Cn2c(O)c(C=Nc3ccccc3)c3ccccc3c2=O)cc1 was read as KB-V1 MDR tox inactive, MCF10A rereplic -2%, KB-3-1 tox inactive, SW480 rereplic -15%, PTAP TSG101 blk 8% and PINK1 expr mod 1%.
`CCC(C)n1c(=O)c(C(=O)Nc2ccccc2S(N)(=O)=O)c(O)c2ccccc21` (stereo not drawn) gave KB-V1 MDR tox inconclusive, MCF10A rereplic inconclusive, KB-3-1 tox 16µM*, SW480 rereplic 22%, PTAP TSG101 blk -2% and PINK1 expr mod 9%.
Screening Cc1cnc(SCC2CCCO2)nc1C1CCCN(Cc2nc(-c3ccccc3)cs2)C1 (stereo not drawn) returned PINK1 expr mod -1%.
`CCC(c1nnnn1-c1ccc2c(c1)OCCO2)N1CCN(c2ccc(OC)cc2)CC1` (stereo not drawn) gave KB-V1 MDR tox 16µM*, KB-3-1 tox inconclusive and PINK1 expr mod 0%.
Screening N#C/C(=C\c1ccc(N2CCOCC2)o1)c1ccccc1 returned KB-V1 MDR tox inconclusive, MCF10A rereplic 18%, KB-3-1 tox inactive, SW480 rereplic inconclusive and PTAP TSG101 blk 15%.
`Cc1ccccc1OCc1nc2ccccc2c(=O)n1/N=C/c1cn[nH]c1-c1ccc(Br)cc1` gave KB-V1 MDR tox 7.3µM*, MCF10A rereplic inconclusive, KB-3-1 tox inconclusive, SW480 rereplic inconclusive, PTAP TSG101 blk -1% and PINK1 expr mod 26%.
O=C1[C@@H]2[C@H]3CC[C@H](C3)[C@@H]2C(=O)N1O was read as KB-V1 MDR tox inactive, MCF10A rereplic 1.2µM*, KB-3-1 tox inactive, SW480 rereplic inconclusive, PTAP TSG101 blk -4% and PINK1 expr mod 0%.
Screening CCc1ccc(NC(=O)c2cnn(-c3c(C)cccc3C)c2C2CCNCC2)cc1 returned KB-V1 MDR tox inactive, KB-3-1 tox inactive and PINK1 expr mod -5%.
`CC(C)Nc1ccccc1` gave KB-V1 MDR tox inactive, MCF10A rereplic -2%, KB-3-1 tox inactive, SW480 rereplic -4%, PTAP TSG101 blk 0% and PINK1 expr mod 1%.
`CCc1nc(N(CC)CC)c2oc3ccccc3c2n1` gave KB-V1 MDR tox inactive, MCF10A rereplic 16%, KB-3-1 tox inactive, SW480 rereplic 1%, PTAP TSG101 blk -3% and PINK1 expr mod 3%.
Screening Cc1c(-c2ccccc2)nc2ccccc2c1C(=O)NCc1cccs1 returned KB-V1 MDR tox 12µM*, MCF10A rereplic inconclusive, KB-3-1 tox inactive, SW480 rereplic 21%, PTAP TSG101 blk 0% and PINK1 expr mod 3%.
Screening COc1cnc(-c2ccccn2)nc1Sc1ccc(F)cc1 returned KB-V1 MDR tox inactive, MCF10A rereplic 2%, KB-3-1 tox inactive, SW480 rereplic -37%, PTAP TSG101 blk -6% and PINK1 expr mod 0%.
Screening COc1ccc(Cl)cc1NC(=O)CC(=O)Nc1cc(Cl)ccc1OC returned KB-V1 MDR tox inactive, MCF10A rereplic 23%, KB-3-1 tox inactive, SW480 rereplic 25%, PTAP TSG101 blk -1% and PINK1 expr mod inconclusive.
